Data taken from PubChem BioAssay (NCI).
The panel holds about 83,000 compounds, 20% with a hit somewhere; the sample as a whole holds those more often.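 In brief: 96-well plates, 48 h treatment, single concentration, percent growth endpoint.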 Unmarked numbers belong to inactive results. Calls of active or inactive are those of the source. How the source made its calls: active means growth percent below 10; inactive means the rest.

Each compound was assayed on RXF 393 renal (assay: NCI-60 one-dose screen, 48 h (100 = growth as untreated, 0 = no growth, -100 = all killed)). Details: 10 µM unless noted.

SMILES	growth
O=[N+]([O-])c1cc2c(cc1Br)-c1ccccc1C2	99.5%
Clc1ccc(Nc2nc(Nc3ccccc3)nc(Nc3ccc(-c4cc(-c5ccc(Cl)cc5)on4)cc3)n2)cc1	74.6%
Cc1cc(=O)c2c(C)ccc(C)c2[nH]1	90.7%
Cc1cc(=O)[nH]n1-c1cc(Cl)ccc1N	107%
CC(C)OC1=C(Cl)C(=O)c2ccccc2C1=O	99.6%
COc1cccc(C2CC(=O)Nc3cc4c(cc32)OCO4)c1OC (centres undefined)	87%
COc1ccccc1CNCCCCCCCCCCCCN1C(=O)c2ccc3c4c(ccc(c24)C1=O)C(=O)N(CCCCCCCCCCCCNCc1ccccc1OC)C3=O	-69.6% (active)
O=C1C=CC(=O)N1CCCCCCCCCCN1C(=O)C=CC1=O	76.6%
Cc1ccc(N=c2nc3sc4c(C)ccc(C)c4n3c(N)c2C#N)cc1	124%
COc1cc2nc(SCc3cc(OC)c(OC)c(OC)c3)n(-c3ccccc3OC)c(=O)c2cc1OC	78.1%
Cc1nc2nc(C(F)(F)F)[nH]c2nc1C	106%
CC(C)(C)[Si](C)(C)OC1[C@@H](CNC(=O)NC(=O)CCl)O[C@@H](n2cnc3c(N)ncnc32)[C@H]1O[Si](C)(C)C(C)(C)C (some centres undefined)	-13.3% (active)
Fc1ccccc1Nc1ccc2nnc(-c3ccncc3)n2n1	113%
NC(=O)c1nc2c([nH]c1=O)CCCC2	97.6%
CCN1CCN(C(=S)SCC(=O)Nc2nc3ccc(OC)cc3s2)CC1	92.5%
O=C(NCc1cccnc1)c1ccc([N+](=O)[O-])o1	-9.05% (active)
N#CC1=C(N)Oc2cc(N)ccc2C1c1ccc(F)cc1 (centres undefined)	74.9%
O=c1[nH]c(-c2ccncc2)nc2sc3c(c12)CCCCCC3	-1.71% (active)
CC1SC(c2cccc(Oc3ccccc3)c2)N(CCc2cccs2)C1=O (centres undefined)	-90.6% (active)
COc1ccc(-c2c(-c3cc4c(c(OC)c3OC)OCO4)noc2N)cc1	-13.6% (active)

SMILES	growth
c1ccc(-c2n(Cc3ccc4ccccc4n3)c3ccccc3[n+]2Cc2ccc3ccccc3n2)cc1	-4.06% (active)
O=S(=O)(Nc1ncccn1)c1ccc(Nc2ccc3nnc(-c4ccncc4)n3n2)cc1	118%
CC(=O)c1cc(C)c(OC(=O)c2ccccc2)c(C)c1	98.9%
Oc1ccccc1/C=N/Nc1nc2ccccc2s1	86.3%
O=C1NC(=S)S/C1=C\c1cccc([N+](=O)[O-])c1	153%
COCCOC1=C(Cl)C(=O)c2ccccc2C1=O	18.7%
O=C1NC(=O)C(CSc2ccccc2)(c2ccccc2)N1 (centres undefined)	103%
Clc1ccccc1Nc1ccc2nnc(-c3ccncc3)n2n1	96.2%
COc1cc(CNCCCN2C(=O)c3ccc4c5c(ccc(c35)C2=O)C(=O)N(CCCNCc2cc(OC)c(OC)c(OC)c2)C4=O)cc(OC)c1OC	-95.3% (active)
O=C1C(OCCOc2ccccc2)=C(OCCOc2ccccc2)C(=O)c2ccccc21	79.4%
COc1ccc(OC)c(C2C(C#N)=C(N)Oc3cc(O)ccc32)c1 (centres undefined)	92.1%
O=C1c2ccccc2C(=O)c2c(Nc3ccc(CCO)cc3)ccc(O)c21	74.6%
CCOC(=O)c1c(Cl)c2c(n1Cc1ccc(OC)cc1)-c1oncc1CCC2	80.5%
Cc1oc2c(c1C(=O)N1CC[C@@H](N)C1)C(=O)c1c(c(O)c3ccccc3c1O)C2=O	48.9%
O=C1c2[nH]cc(CN[C@@H]3CCCN3)c2C(=O)c2c1c(O)c1ccccc1c2O	-98.2% (active)
O=C1C(N2CCOCC2)=Cc2cccc3cccc1c23	99.3%
COc1ccc(Cn2c(Br)c3c(c2-c2cc(OC)c(OC)c(OC)c2)CCc2sc(N)nc2-3)cc1	-0.407% (active)
Nc1nc2c(s1)CCc1c-2c(Br)n(Cc2ccccc2)c1Br	17.9%
COC(=O)/C=C1/CCC2C3CCC4=CC(=O)C(Br)CC4(C)C3C(=O)CC12C (centres undefined)	59.9%
